Rows were chosen to be rich in hits. Some 21% of all compounds tested hit in one or more screens of this group.
NS1 inh = qHTS Assay for Inhibitors of Influenza NS1 Protein Function | Potency, µM (doses to about 46.1 µM) | 0.4% of 270,000 active | AID 2326, 2010; calls by dose curve; also: actives are rising curves; nearly all actives have a fitted effect of over 50% in size
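OD600 was taken as the measure of yeast growth restored by compound in an NS1-expressing S. cerevisiae strain. Cells had been washed out of glucose medium and diluted 1:100 into galactose -URA medium, pH 6.0.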
Shiga toxin inh = A qHTS for Small Molecule Inhibitors of Shiga Toxin; Vero cells, Shiga toxin protein synthesis inhibition reporter; inhibition, % at 38.7 µM; 9.2% of 290,000 active; in the data active = inhibition mostly above about 28%, no sharp cut-off; inactive = mostly below about 43%
Pf growth 96h = Primary qHTS for delayed death inhibitors of the malarial parasite plastid, 96 hour incubation. P. falciparum luciferase reporter growth, 96 h. 6.9% of 320,000 active. Potency, µM (titrated, usually from 28.7 µM), usual class: inhibitors. AID 504834, 2011
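Compounds incubated with erythrocytes infected by luciferase-expressing P. falciparum (2% hematocrit, 0.05% parasitemia final) for 96 hours, 37 C in 5% CO2. Growth inhibition scored as decreased luciferase luminescence.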
Cycloheximide cs = Cycloheximide Counterscreen for Small Molecule Inhibitors of Shiga Toxin | cell reporter, cycloheximide protein synthesis inhibition counterscreen | max response, % | 12% of 300,000 active; in the data active = max response mostly above about 13%, no sharp cut-off; inactive = mostly below about 14%; also: read at 38.3 µM for the half of the compounds with a filed dose
FBPA Giardia inh = qHTS Assay for Inhibitors of Fructose-1,6-bisphosphate Aldolase from Giardia Lamblia | AID 2451, 2010 | A8B2U2 | purified Giardia FBPA | Potency, µM (doses to about 59.6 µM), most hits filed as inhibitors | 0.71% of 290,000 active; also: nearly all actives have a fitted effect of over 55% in size
Target sequence (A8B2U2 whole entry, looked up): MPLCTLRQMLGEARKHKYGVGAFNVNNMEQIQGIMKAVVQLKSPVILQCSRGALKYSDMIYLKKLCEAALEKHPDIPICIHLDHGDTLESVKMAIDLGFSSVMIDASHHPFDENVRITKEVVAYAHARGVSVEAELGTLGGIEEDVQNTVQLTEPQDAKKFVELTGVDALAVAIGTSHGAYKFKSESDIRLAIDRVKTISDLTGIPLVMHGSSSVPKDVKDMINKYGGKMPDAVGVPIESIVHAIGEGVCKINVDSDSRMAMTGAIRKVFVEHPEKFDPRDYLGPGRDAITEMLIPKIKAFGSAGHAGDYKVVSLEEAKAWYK
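Giardia FBPA (40 nM reagent) was preincubated 10 min at RT with compound (up to 57.5 uM final), then substrate plus GAPDH/TPI/NAD/arsenate coupling system with diaphorase/resazurin was added; resorufin fluorescence (525/598 nm) was read after 20 min.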
Pf growth 48h = Primary qHTS for delayed death inhibitors of the malarial parasite plastid, 48 hour incubation. P. falciparum luciferase growth in erythrocytes, 48 h. 5.9% of 310,000 active. Potency, µM (doses to about 28.7 µM), actives largely listed as inhibitors
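First compound was added to culture medium, then infected red cells at 0.1% parasitemia and 2% hematocrit (final). After incubation at 37 C under 5% CO2, luciferase detection reagent was dispensed and light output recorded.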
Large screens that a line does not name were inactive. Unless noted, calls follow the shape of the dose curve; as a rule, active = well fitted curve in the direction sought with a large enough effect; inconclusive = small, poorly fitted or top-dose-only effect, or another doubt; inactive = no such curve, though single readings can be large; an effect the other way counts as inactive or inconclusive.

CCCNC(=O)CSc1n[nH]c(=O)n1CCc1ccccc1	NS1 inh inconclusive
NC1(C(=O)O)CCC1	none (no result: NS1 inh, Shiga toxin inh, Pf growth 96h, Cycloheximide cs, Pf growth 48h)
CC1CCc2nn(CC(=O)Nc3ccc(F)cc3F)cc2C1 (stereo not drawn)	Pf growth 96h 2.9µM
CC(C)Sc1nnc(Nc2ccccc2)s1	Shiga toxin inh 143.0, Pf growth 96h inconclusive, Cycloheximide cs 36.9
O=C(CN1C(=O)NC2(CCCC2)C1=O)Nc1ccc(C(F)(F)F)cc1	none
COc1ccc(NC(=O)c2cc(=O)[nH]c3ccccc23)cc1	none
CCSc1nnc(NC(=O)NC(C)(C(F)(F)F)C(F)(F)F)s1	Pf growth 96h inconclusive, Pf growth 48h inconclusive
CCC(=O)N(Cc1cc2cc(C)c(C)cc2[nH]c1=O)C1CCCCC1	Pf growth 48h inconclusive
O=C(NNC(=O)c1ccccc1O)c1ccco1	Shiga toxin inh 97, Cycloheximide cs 27 (no result: NS1 inh)
Cc1ccc(CNC(=S)Nc2ccc(OC(F)F)cc2C)cc1	Pf growth 96h inconclusive
CCOC(=O)c1c(NC(=O)c2cnn3c2NC(c2cccc(OC)c2)CC3C(F)(F)F)sc2c1CCCC2 (stereo not drawn)	NS1 inh inconclusive, Pf growth 48h inconclusive
O=C(/C=C/c1ccccc1)OCCCN=C1NS(=O)(=O)c2ccccc21	Pf growth 96h 5.2µM
Cc1cc2c(C)nc(-c3ccccc3)nc2o1	Shiga toxin inh 107, Cycloheximide cs 39
CC(C)Oc1ccc(CCC(=O)NNC(=O)CCC(=O)O)cc1	Pf growth 48h inconclusive
CC(=O)Nc1ccc(OCc2ccc(S(=O)(=O)Cc3ccccc3)cc2)cc1	Pf growth 96h inconclusive
Cc1oc2c(c1C(=O)O)C(=O)c1ccccc1C2=O	Pf growth 96h inconclusive, FBPA Giardia inh inconclusive, Pf growth 48h inconclusive
CC(C)S(=O)(=O)N1CCN(c2ccnc3cc(Cl)ccc23)CC1	Pf growth 96h 9.28µM, Pf growth 48h 5.22µM
COC(=O)CNC(=O)CCc1nnc(C2(c3ccc(Cl)cc3)CCC2)o1	Shiga toxin inh 39, Cycloheximide cs 45
CCOC(=O)c1ccc(NC2c3ccccc3C(=O)N2c2ccccn2)cc1 (stereo not drawn)	Pf growth 96h 10µM (no result: Pf growth 48h)
COC(=O)[C@H](Cc1ccccc1)NC(=O)N(C)Cc1ccccc1	Cycloheximide cs 18
CN(C)c1ccc(/C=N/O)cc1	none
N#Cc1ccc(S(=O)(=O)N2CCN(Cc3cccs3)CC2)cc1	none (no result: NS1 inh, Shiga toxin inh, Cycloheximide cs, FBPA Giardia inh)
O=C1NC(=S)N(Cc2ccco2)C(=O)/C1=C\c1cccs1	FBPA Giardia inh 16µM (no result: NS1 inh)
Cc1ccc(S(=O)(=O)CCSc2n[nH]c(=O)n2-c2ccc3c(c2)OCCO3)cc1	none
O=S(=O)(NC1CC1)c1ccc(Cl)cc1F	none
O=C(N/N=C/c1ccccc1[N+](=O)[O-])C(=O)N1CCCC1	Shiga toxin inh 52, Cycloheximide cs 20
Cc1c(NC(=O)C2CC(c3cccc(Br)c3)=NO2)c(=O)n(-c2ccccc2)n1C (stereo not drawn)	none
COc1ccc(C(CCN2CCCC(C)C2)c2c(OC)cc(OC)c3c2OC(=O)CC3c2cc(OC)c(OC)c(OC)c2)cc1 (stereo not drawn)	Pf growth 96h 10µM, Pf growth 48h 12µM
O=C(NCc1ccccn1)Nc1ccc(F)cc1F	none
COc1ccc(C(C)=O)cc1CC(=O)Nc1ccc2c(c1)CCC2	Pf growth 96h inconclusive, Pf growth 48h inconclusive
O=C(COc1ccc2ccccc2c1)N1CCNCC1	Shiga toxin inh 52, Cycloheximide cs 12 (no result: FBPA Giardia inh)
COc1ccc(C(=O)O)cc1S(=O)(=O)Nc1ccc(C)cc1	none (no result: NS1 inh)
CCOC(=O)C1CCN(S(=O)(=O)c2ccc(NC(C)=O)c(Cl)c2)CC1	none
c1ccc(COc2ccc(CNCc3cccs3)cc2)cc1	Shiga toxin inh 56, Cycloheximide cs 25
CSc1ccc(NC(=O)Nc2ccccc2C(N)=O)cc1	Shiga toxin inh 74.4, Cycloheximide cs 67.4
CC(C)C(NC(=O)Cc1ccccc1[N+](=O)[O-])C(C)C	Pf growth 96h 12µM
CCn1cc(C(=O)NCCCN2CCCC(C)C2)c(=O)c2cc(S(=O)(=O)N(C)C3CCCCC3)ccc21 (stereo not drawn)	Pf growth 96h 12µM, Pf growth 48h inconclusive
CC(C)N(C(=O)CSc1nnc(Cc2csc(Nc3ccccc3)n2)o1)C(C)C	Pf growth 48h inconclusive (no result: NS1 inh)
CC(Sc1ccccc1)C(=O)NNC(=O)c1ccncc1 (stereo not drawn)	none (no result: NS1 inh, Shiga toxin inh, Cycloheximide cs, FBPA Giardia inh)
Cc1cc(-c2nnco2)c(C)n1-c1ccccc1	Pf growth 96h inconclusive, Cycloheximide cs 37
Cc1csc(NC(=O)C2COc3ccccc3O2)n1 (stereo not drawn)	Cycloheximide cs 13 (no result: Pf growth 96h)
O=C(c1cc(COc2ccc(F)cc2Cl)on1)N(Cc1ccncc1)CC1CCCO1 (stereo not drawn)	Pf growth 48h inconclusive
Cc1c(-n2cc(C(=O)O)c(=O)c3cc(F)c(N4CCCC4)c(F)c32)c(=O)n(-c2ccccc2)n1C	none
CC(C)(C)C(=O)NC(c1ccccc1)c1c(O)ccc2ccccc12 (stereo not drawn)	Pf growth 96h inconclusive, Pf growth 48h 4.65µM
CNC(=O)c1cccnc1Nc1cccc(C(F)(F)F)c1	Cycloheximide cs 26.9
O=C1C(=O)c2ccccc2C(O)=C1c1ccccc1F	Pf growth 96h inconclusive, Pf growth 48h inconclusive
C/C(=N\NC(=O)c1ccn(C)n1)c1cccc(NC(=O)c2ccncc2)c1	Shiga toxin inh 45.2, Pf growth 96h inconclusive, Cycloheximide cs 30.5
CCOC(=O)c1ccccc1NC(=O)C1CCCO1 (stereo not drawn)	none
CCn1c(C)nc2cc(C(=O)NNC(=S)NC(=O)c3ccccc3)ccc21	none
COc1cccc(CN(C)C(=O)CN2C(=O)NC(c3ccccc3)(c3ccccc3)C2=O)c1	Pf growth 96h 10µM, Pf growth 48h 10µM (no result: NS1 inh, Shiga toxin inh, Cycloheximide cs, FBPA Giardia inh)
COc1cc(NC(=O)Cc2cccc3ccccc23)c(C(=O)O)cc1OC	none (no result: Shiga toxin inh)
COc1cccc(C(=O)N=c2sc3c(C)ccc(OC)c3n2C)c1	Shiga toxin inh 49, Cycloheximide cs 45
CCOc1cccc(C(=O)Nc2ccccc2C(=O)N2CCOCC2)c1	Pf growth 48h inconclusive (no result: FBPA Giardia inh)
O=C(Cn1cnc(S(=O)(=O)N2CCCC2)c1)Nc1ccc(OC(F)(F)F)cc1	Pf growth 96h inconclusive (no result: FBPA Giardia inh)
